# From PubChem BioAssay (NCI)
# About 83,000 compounds went through this panel and 20% of them were active in at least one assay; those are over-represented in the sample as a whole.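 Method: cells in 96-well plates; compound added at one concentration; 48 h incubation; percent growth measured; values under 10 scored active.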 A number with no mark means an inactive call. Calls of active or inactive are those of the source.
# Key:
# Experiment in all cases: NCI-60 one-dose screen, 48 h (100 = growth as untreated, 0 = no growth, -100 = all killed)
# Settings in all cases: 10 µM unless noted
# NCI-H23 lung = system: NCI-H23 lung
# HOP-62 NSCLC = system: HOP-62 NSCLC
# NCI-H460 lung = system: NCI-H460 lung
# HOP-92 NSCLC = system: HOP-92 NSCLC
# NCI-H522 lung = system: NCI-H522 lung
# A549/ATCC NSCLC = system: A549/ATCC NSCLC
# 786-0 renal = system: 786-0 renal
# COLO 205 colon = system: COLO 205 colon
# DU-145 prostate = system: DU-145 prostate
# K-562 leukemia = system: K-562 leukemia
# MALME-3M melanoma = system: MALME-3M melanoma
# MDA-MB-231 breast = system: MDA-MB-231 breast
# RXF 393 renal = system: RXF 393 renal
# SF-268 CNS = system: SF-268 CNS
# SF-295 CNS = system: SF-295 CNS
# SF-539 CNS = system: SF-539 CNS
# UACC-257 melanoma = system: UACC-257 melanoma
# M14 melanoma = system: M14 melanoma
# HCT-15 colon = system: HCT-15 colon
# NCI-H322M lung = system: NCI-H322M lung
SMILES,growth (NCI-H23 lung),growth (HOP-62 NSCLC),growth (NCI-H460 lung),growth (HOP-92 NSCLC),growth (NCI-H522 lung),growth (A549/ATCC NSCLC),growth (786-0 renal),growth (COLO 205 colon),growth (DU-145 prostate),growth (K-562 leukemia),growth (MALME-3M melanoma),growth (MDA-MB-231 breast),growth (RXF 393 renal),growth (SF-268 CNS),growth (SF-295 CNS),growth (SF-539 CNS),growth (UACC-257 melanoma),growth (M14 melanoma),growth (HCT-15 colon),growth (NCI-H322M lung)
NCCOc1ncccc1/C=C1\c2ccccc2-c2ccc([N+](=O)[O-])cc21,-68.1% (active),-60.1% (active),-46.1% (active),-39.5% (active),-20% (active),-58.6% (active),-85.8% (active),-50.5% (active),-34.4% (active),2.88% (active),-80.4% (active),-42.3% (active),-88.6% (active),-12.9% (active),-36.6% (active),-83% (active),5.4% (active),-63.3% (active),-26.4% (active),–
Cc1ccc2c(n1)C(=O)C(Oc1ccc(Br)cc1)=CC2=O,94.5%,116%,99.1%,108%,-27% (active),100%,104%,–,110%,77%,115%,91.1%,104%,88.4%,103%,104%,106%,94.9%,84.7%,–
O=c1oc2ccc(Cl)cc2c(=O)n1-c1ccc(Cl)cc1F,-4.79% (active),-6.42% (active),3.59% (active),-12.9% (active),-20.9% (active),5.46% (active),5.1% (active),6.93% (active),15.3%,4.6% (active),-29.9% (active),-17% (active),4.5% (active),7.63% (active),-64.2% (active),1.24% (active),-15.1% (active),0.632% (active),1.3% (active),–
O=C(Nc1ccc(Cl)cc1F)c1cc(F)ccc1O,1.46% (active),-0.133% (active),4.1% (active),-7.2% (active),-25.1% (active),7.57% (active),3.03% (active),-1.76% (active),16.3%,5.39% (active),-21.5% (active),-18.1% (active),9.69% (active),13.4%,-56.2% (active),4.32% (active),-17.3% (active),2.92% (active),3.11% (active),–
CC(C)(C)c1ccc(C2CC(=O)C3=C(C2)Nc2ccccc2N(C(=O)c2ccccc2Cl)C3c2ccc(F)cc2)cc1 (configuration not stated),3.17% (active),25.3%,-0.748% (active),58.5%,14.7%,-3.2% (active),51.8%,-63.5% (active),37%,10.1%,-85% (active),15.7%,-3.26% (active),10.3%,–,8.74% (active),-34.1% (active),5.11% (active),19.3%,–
CCN(CC)CCCNc1ccnc2cc3ccccc3cc12,83.3%,-9.44% (active),45.5%,55.6%,51.8%,46.6%,66.8%,74.8%,73.8%,66.3%,40.6%,56.4%,35.7%,60.2%,-34% (active),30.8%,75.5%,81.9%,43.2%,–
O=c1nc2sc3nc4ccccc4cc3cc-2s1,101%,104%,106%,125%,122%,117%,103%,127%,114%,–,116%,108%,117%,132%,104%,101%,98.8%,100%,104%,–
Cc1cc(OC(=O)c2ccc([N+](=O)[O-])cc2)nc2[nH]c(=O)sc12,103%,111%,105%,105%,96.8%,103%,104%,116%,111%,102%,107%,103%,108%,97.5%,103%,98.5%,104%,102%,103%,–
CN(C)c1ccc(/C=C/c2ccnc3c(O)cccc23)cc1,34.8%,20.3%,0.902% (active),53.5%,-10.9% (active),3.5% (active),-10.5% (active),99.7%,13.9%,5.89% (active),-2.62% (active),36.5%,36.1%,12.5%,-8% (active),2.91% (active),-15.5% (active),-22.5% (active),26.7%,–
Cc1cc(Br)c(N)c(Br)c1,97%,87.9%,104%,106%,86.3%,73.3%,93.3%,106%,108%,90%,104%,103%,106%,106%,95.9%,95.5%,77.5%,89.3%,96.1%,–
O=C1c2cc(Cl)ccc2Oc2cc([N+](=O)[O-])ccc2N1c1ccc(F)cc1F,–,87.8%,93.2%,98.9%,49.9%,66.7%,93.6%,96.5%,89.8%,78.8%,103%,83%,89.6%,72.9%,94.6%,96.7%,91%,99.2%,86.9%,92.5%
CCN1CCN(c2cc(C)c3cc(NC(=O)c4ccc(OC)c(OC)c4)ccc3n2)CC1,–,50.7%,25.4%,56.4%,51.8%,–,49%,11.9%,34.5%,7.23% (active),39.7%,47.9%,31.1%,50.8%,32%,45.2%,57.9%,30.2%,30.3%,50.7%
O=C(O)CCCN1C(=O)C2C3CCC(C3)C2C1=O (configuration not stated),–,109%,116%,107%,88%,104%,106%,119%,115%,105%,96%,130%,83.8%,107%,109%,103%,111%,105%,103%,107%
COc1cc(/C=C/C(=O)c2ccc(Nc3nc(NCCO)nc(N4CCOCC4)n3)cc2)cc(OC)c1OC,–,34.3%,-20.8% (active),39.7%,–,14.4%,16.9%,–,17.9%,10.7%,40%,32.9%,6.75% (active),17.5%,66.6%,-5.44% (active),48.8%,26.8%,2.16% (active),30.9%
CN(C)CCCNCc1ccc(-c2ccc(F)c(Cl)c2)o1,–,19.2%,-58.4% (active),35.7%,19.5%,-50.5% (active),49.6%,-90% (active),19.7%,-19% (active),-57.7% (active),13.4%,16%,53.3%,-18.3% (active),60.8%,-5.97% (active),-80.9% (active),1.01% (active),65%
CC(=O)Nc1nc2c(s1)CCc1c-2cn(S(=O)(=O)c2ccccc2)c1-c1ccccc1,–,101%,75.3%,87.4%,54.5%,53.4%,88.3%,75.3%,78.4%,37.9%,-23.6% (active),73.6%,85%,71.4%,43.5%,93.5%,93%,36.9%,51.9%,–
